Experimental findings from PubChem BioAssay AID686940 (The Scripps Research Institute Molecular Screening Center, 2013) are described below.

Among all 370,000 compounds or so, about 2,600 (0.7%) were called active. For the sample, actives were picked, then their nearest neighbours and some compounds at random. Unmarked numbers belong to inactive results.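 The calls were made as follows: active = inhibition above a per-plate cutoff, mean inhibition of test wells between control levels plus 3 SD (cut at about 38% in these data); inactive = the rest.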

Broadly, the inhibition is the change of the read-out against control, counted positive when it falls.

The assay deals with COUP transcription factor 2 (Homo sapiens) (UniProt P24468). Nature of the assay: NR2F2 transcriptional activity inhibitors, primary screen, cell-based, luciferase reporter, HEK293T, luminescence (AID 686940).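 Also: cells cotransfected with COUP-TFII expression vector driving the NGFI-A reporter; 0% = median of COUP-TF2 test wells and 100% = reporter-only cells.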 The conditions noted are these: HEK293T NGFI-A luciferase reporter, at 8.6 µM, stronger effect = higher value. (Reporter assays use an easily measured gene product as a stand-in for the process of interest.)
Chain of COUP transcription factor 2 (Homo sapiens) (P24468 whole entry, looked up): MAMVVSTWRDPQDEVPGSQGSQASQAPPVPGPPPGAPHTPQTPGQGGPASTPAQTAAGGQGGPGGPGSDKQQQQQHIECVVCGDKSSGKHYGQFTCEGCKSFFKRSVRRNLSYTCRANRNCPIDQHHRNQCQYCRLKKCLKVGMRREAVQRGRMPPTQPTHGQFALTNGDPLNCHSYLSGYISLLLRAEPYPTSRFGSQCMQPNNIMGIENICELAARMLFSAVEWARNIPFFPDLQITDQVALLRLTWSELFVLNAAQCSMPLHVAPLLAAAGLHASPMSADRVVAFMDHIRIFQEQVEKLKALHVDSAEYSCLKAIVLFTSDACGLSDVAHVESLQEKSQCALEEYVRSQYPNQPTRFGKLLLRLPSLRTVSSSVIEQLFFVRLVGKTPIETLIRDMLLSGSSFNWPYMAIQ
For the compound `COc1ccc(CN2CCOC2=O)cc1OC`, the inhibition was 12.6%.
For `CC(C)OC(=O)c1sc2nc3c(cc2c1N)C(=O)CCC3`, the inhibition is -22.1%.
The same measure for `C=CCN1C(=O)[C@@H](CC(=O)NCCCCc2ccccc2)[C@]2(C(=O)OCC)CCCCC/C=C/12`: -17.9%.
With `CN(C(=O)c1cccc(NC(=O)Cc2cccc(NC(=O)C3CCCN(C(=O)C4CC4)C3)c2)c1)C1CCC1` (stereo not given), the inhibition is 2.2%.
With `Cc1ccc(-n2c(COc3ccccc3)nnc2SCC(=O)Nc2ccc3c(c2)OCCO3)cc1`, the inhibition was 9.88%.
In the case of `Cc1csc(NC(=O)CN2CCCCCC2)n1`, the inhibition was 4.1%.
For the compound `Cc1nn(C(C)C(=O)N2CCOCC2)c(=O)c2nn(-c3ccccc3)c(C)c12` (stereo not given), the inhibition is 6.72%.
The same measure for `CCCCCc1c(-c2cccc(Br)c2)ncn1CCc1ccccc1OC`: 6.5%.
The same measure for `Cc1ccc(NC(=O)CN(C)CC(=O)Nc2cccc(F)c2)cc1[N+](=O)[O-]`: 58.8% (active); for `CCC(CO)Nc1cccc2c1S(=O)(=O)N(Cc1cn(Cc3ccccc3C(F)(F)F)nn1)Cc1ccccc1O2` (stereo not given): -2%; for `COc1ccccc1CNC(=O)CCn1c(=O)sc2ccccc21`: 4.05%.
Consider `C=CCOc1ccc(C(=O)Nc2ccccc2C(=O)N2CCCC2)cc1`, for which the inhibition is -20.6%.
With `CCCNC(=O)C1(C)CCN1C(=O)Cc1ccc(-c2ccccc2)cc1` (stereo not given), the inhibition is 27.8%.
Regarding `Cc1ccc(F)cc1NC(=O)CSCc1c(C)noc1C`, the inhibition is 2.99%.
As to `NC(=O)c1sc2nc3c(c(-c4ccccc4)c2c1N)CCC3`, the inhibition was 57.2% (active).
With `FC(F)(F)c1cccc(NC(=S)OC2CCC23CCC(c2ccccc2)CC3)c1` (stereo not given), the inhibition was -0.26%.
With `CCC(NC(=O)C1C2C=CC3(CN(Cc4ccccc4)C(=O)C13)O2)c1ccccc1` (stereo not given), the inhibition is 8.47%.
As for `CCCCC(=O)N[C@@H]1CC[C@@]23CCCN2C(=O)CCC[C@H]3[C@H]1C`, the figure is -2.57%; as for `O=C(NCCSCc1ccccc1)c1ccc(Cl)c(S(=O)(=O)N2CCOCC2)c1`, 11%; as for `Cc1ccc(F)cc1NC(=O)Cc1nn(C)c(=O)c2ccccc12`, 54.3% (active).
Consider `NS(=O)(=O)c1ccc(CCNC(=O)CNC(=O)Cc2ccccc2)cc1`, for which the inhibition was 10.1%.
In the case of `Cc1ccc(-c2nc(CSCC(=O)NC3CCN(Cc4ccccc4)CC3)c(C)o2)cc1`, the inhibition is 44.1% (active).
As for `C[C@H](C(=O)N(C)c1ccccc1)[C@@H](O)c1ccc(Cl)cc1`, the figure is -16.9%.
For the compound `CCOC(=O)[C@@]12CCC3=C1N(CCC3)C(=O)[C@H](CC(=O)N1CCN(C(=O)c3ccco3)CC1)C2`, the inhibition was 0.9%.
The same measure for `Cc1cc(C(=O)COc2ccccc2Cl)c(C)n1C1CC1`: -24.6%.
